According to PubChem BioAssay AID1159580 (chemical genetic matrix, 2015):
The whole screen tested about 5,500 compounds, of which about 2,000 (36%) were called active. Another 18% or so got no clear call; they are omitted. Rule as the data show it: active = normalized growth mostly below about 0.91 (no sharp cut-off); inconclusive = no clear call, values can overlap the other calls; inactive = mostly above about 0.92. Some of the results follow.

Assay: chemical genetic growth profiling, strain panel (AID 1159580);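 also: tested at 20 µM; growth read once vehicle control cultures reached saturation at 30 °C; 1 = growth at the plate median or of vehicle wells; lower values mean less growth of the strain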
Settings: growth OD
[1] = S. cerevisiae deletion strains, locus YAL013W, strain DEP1, stronger effect = lower value
[2] = S. cerevisiae deletion strains, locus YBR229C, strain ROT2, stronger effect = lower value
[3] = S. cerevisiae deletion strains, locus YDL101C, strain DUN1, stronger effect = lower value
[4] = S. cerevisiae deletion strains, locus YDL134C, strain PPH21, stronger effect = lower value
[5] = S. cerevisiae deletion strains, locus YDR150W, strain NUM1, stronger effect = lower value
[6] = S. cerevisiae deletion strains, locus YEL061C, strain CIN8, stronger effect = lower value
[7] = S. cerevisiae deletion strains, locus YGR078C, strain PAC10, stronger effect = lower value
[8] = S. cerevisiae deletion strains, locus YGR229C, strain SMI1, stronger effect = lower value
[9] = S. cerevisiae deletion strains, locus YHR030C, strain SLT2, stronger effect = lower value
[10] = S. cerevisiae deletion strains, locus YHR087W, strain rtc3, stronger effect = lower value
[11] = S. cerevisiae deletion strains, locus YJR043C, strain POL32, stronger effect = lower value
[12] = S. cerevisiae deletion strains, locus YJR075W, strain HOC1, stronger effect = lower value
[13] = S. cerevisiae deletion strains, locus YLR039C, strain RIC1, stronger effect = lower value
[14] = S. cerevisiae deletion strains, locus YLR058C, strain SHM2 (second series), stronger effect = lower value
[15] = S. cerevisiae deletion strains, locus YLR085C, strain ARP6, stronger effect = lower value
[16] = S. cerevisiae deletion strains, locus YLR262C, strain YPT6, stronger effect = lower value
[17] = S. cerevisiae deletion strains, locus YML094W, strain GIM5, stronger effect = lower value
[18] = S. cerevisiae deletion strains, locus YMR219W, strain ESC1, stronger effect = lower value
[19] = S. cerevisiae deletion strains, locus YMR263W, strain SAP30, stronger effect = lower value
[20] = S. cerevisiae deletion strains, locus YNL128W, strain TEP1, stronger effect = lower value
[21] = S. cerevisiae deletion strains, locus YNL153C, strain GIM3, stronger effect = lower value
[22] = S. cerevisiae deletion strains, locus YNL298W, strain CLA4 (second series), stronger effect = lower value
[23] = S. cerevisiae deletion strains, locus YNL322C, strain KRE1, stronger effect = lower value
[24] = S. cerevisiae deletion strains, locus YNR030W, strain Alg12, stronger effect = lower value
[25] = S. cerevisiae deletion strains, locus YOL006C, strain TOP1, stronger effect = lower value
[26] = S. cerevisiae deletion strains, locus YPL055C, strain LGE1, stronger effect = lower value
[27] = S. cerevisiae deletion strains, locus YPL241C, strain CIN2, stronger effect = lower value
[28] = S. cerevisiae deletion strains, locus YPR135W, strain CTF4, stronger effect = lower value

Measured: normalized growth

COc1cc(C2OC(c3cc(C)ccc3[N+](=O)[O-])=NN2C(C)=O)cc(OC)c1OC (stereo not given)
inactive: [1] 0.986 | [2] 0.975 | [3] 1.04 | [4] 0.999 | [5] 0.993 | [6] 0.941 | [7] 1 | [8] 0.999 | [9] 0.948 | [10] 0.963 | S. cerevisiae deletion strains, locus YJL187C, strain SWE1, stronger effect = lower value 0.98 | [11] 1 | [12] 0.999 | S. cerevisiae deletion strains, locus YKL190W, strain CNB1, stronger effect = lower value 0.993 | [13] 0.969 | [14] 0.978 | [15] 0.967 | [16] 0.948 | [17] 0.98 | [18] 0.984 | [19] 0.999 | [20] 0.991 | [21] 1.02 | [22] 1.01 | [23] 0.993 | [24] 0.985 | [25] 0.924 | [26] 0.972 | [27] 1.01 | [28] 1.04

N#CC(NCc1ccccc1)c1ccc(Cl)c(Cl)c1 (stereo not given)
inactive: [1] 1 | [2] 0.983 | [3] 0.974 | [5] 0.923 | [6] 0.985 | [7] 0.984 | [8] 0.989 | [9] 0.887 | [10] 1.01 | [11] 1.01 | [12] 0.968 | [13] 0.929 | [14] 0.995 | [15] 0.977 | [16] 0.957 | [17] 0.958 | [18] 0.998 | [19] 0.974 | S. cerevisiae deletion strains, locus YMR307W, strain GAS1, stronger effect = lower value 0.818 | [20] 0.994 | [21] 0.98 | [22] 0.96 | [23] 1.01 | [24] 0.968 | [25] 0.982 | [26] 0.988 | [27] 0.938 | [28] 0.938 | S. cerevisiae strains, strain wild type, stronger effect = lower value 1
active: [4] 0.848
